# Data as given in paper PMC5540273 (PLoS ONE, 2017).
# Tested on: MAK
# Details: concentration: 1 μM, replicates: in singlicate; n = 1
# 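Also: KINOMEscan kinase panel screen.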
row,Structure (SMILES),%Inh [%]
1,Fc1ccc(-c2ncn(C3CCNCC3)c2-c2ccnc(Oc3ccc(-c4ccccc4)cc3)n2)cc1 [SB-245391],10
2,COc1cc2c(cc1OCCN1CCNCC1)ncc1c3ccc(C#N)cc3[nH]c21,2
3,Cl.Cl.NCC(NCc1ccc(-c2ccnc3[nH]ccc23)s1)c1ccccc1 (stereo not drawn) [GSK1321565],0
4,O=c1[nH]cc(-c2ccc(N3CCOCC3)cc2)c2sc(-c3cn[nH]c3)cc12 [GSK2276055],30
5,O=C(Nc1cccc(-c2nn3ccccc3c2-c2ccnc(Nc3cccc(F)c3)n2)c1)c1c(F)ccc(F)c1Cl [GSK357952],22
6,COC(=O)Nc1nc2cc(Oc3ccc(NC(=O)Nc4cc(C(F)(F)F)ccc4F)cn3)ccc2[nH]1.Cl.Cl [GW681170],0
7,COCCOCCOc1cc2ncc3c4ccc(C#N)cc4[nH]c3c2cc1OC,0
8,c1ccc(-c2n[nH]cc2Nc2ccnc3ccccc23)nc1 [GW694077],0
9,C[C@@H](Oc1cc(-n2cnc3cc(-c4ccnc(NCCS(C)(=O)=O)c4)ccc32)sc1C(N)=O)c1ccccc1Cl [GSK907232],0
10,CN1CCN(CCCNc2nccc(-c3c(-c4ccc(F)cc4)nn4cc(C(F)(F)F)ccc34)n2)CC1 [GW621581],3
11,Oc1cc(Nc2ccnc3cc(I)ccc23)ccc1F [GW552771],22
12,COc1ccc(-c2coc3ccc(-c4nnc(SCc5ccc(OC)c(C(F)(F)F)c5)o4)cc23)cc1,22
13,Cl.c1ccc(-c2ccc3c(Nc4ccc5[nH]ncc5c4)ccnc3c2)nc1 [GW440137],21
14,COc1ccc(CNC(=O)NC2CCN(c3ccnc(Nc4ccc(F)cc4)n3)CC2)cc1 [GSK1379788],24
15,Cn1cc(-c2ccc3c(c2)CCN3C(=O)Cc2cccc(Cl)c2)c2c(N)ncnc21 [GSK2606590],6
16,Cl.NC(=O)c1cccc(Nc2nccc(Nc3ccc(Oc4c(Cl)cccc4Cl)c(Cl)c3)n2)c1 [GW659009],27
17,Cc1ccc(F)c(C(=O)Nc2cccc(-c3nn4ccccc4c3-c3ccnc(Nc4cccc(F)c4)n3)c2)c1F [GSK361061],0
18,Cc1occc1-c1ncc(OC[C@@H](N)Cc2c[nH]c3ccccc23)cc1-c1ccc2[nH]nc(C)c2c1.O=C(O)C(F)(F)F [GSK682037],3
19,Cc1cccc(Nc2nc(N[C@H]3CCNC3)ncc2C(N)=O)c1.Cl [GSK2197149],11
20,CN(c1ccc(NC(=O)Nc2cc(C(F)(F)F)ccc2F)cc1)c1ccnc(Nc2ccc(S(N)(=O)=O)cc2)n1 [GW809893],95.7
21,CNC(=O)c1ccccc1Nc1nc(Nc2ccc(N3CCOCC3)cc2)ncc1Cl.Cl [GSK1576028],11
22,Cl.Cl.NCC(NC(=O)c1cc(-c2ccccc2)c(-c2ccnc3[nH]ccc23)s1)c1ccccc1 (stereo not drawn) [GSK1321561],23
23,NCCCC(NC(=O)c1cc(Br)c(-c2ccnc3[nH]ccc23)s1)c1ccccc1.O=C(O)C(F)(F)F.O=C(O)C(F)(F)F (stereo not drawn) [GSK1287544],34
24,O=C(Nc1cccc(Oc2ccc3nc(NC(=O)C4CC4)cn3n2)c1)c1ccccc1C(F)(F)F,0
25,Nc1n[nH]c2cnc(-c3ccccc3)cc12 [SB-642124],37
26,CN1CCN(Cc2cccc(-c3ccc4c(Nc5ccc(Oc6ccccc6)cc5)ccnc4c3)c2)CC1 [GW578342],27
27,Nc1ncc(-c2cccnc2)c2scc(-c3ccc4c(c3)CCN4C(=O)Cc3ccccc3)c12 [GSK683281],28
28,O=C(Nc1cccc(-c2nn3ncccc3c2-c2ccnc(Nc3ccccc3)n2)c1)c1c(F)cccc1F [GSK198271],19
29,Cl.c1ccc(-c2ccc3c(Nc4ccc5[nH]ccc5c4)ccnc3c2)nc1 [GW440138],1
30,Cc1ccc(C(=O)Nc2ccc(Nc3ccnc4cc(-c5nccs5)ccc34)cc2O)cc1.Cl [GW494702],46
